Experimental data reported in PubChem BioAssay.
Results with a measured potency or affinity are listed apart. Active and inactive are the calls of the source. Cut-off not given; nearly all actives show IC50 up to about 0.91 µM.

biological target: Calcium-dependent protein kinase 4 (Plasmodium falciparum (isolate 3D7)) (UniProt Q8IBS5); experiment: PfCDPK4 kinase inhibitors, biochemical, TCAMS library (AID 1159588); details: recombinant PfCDPK4, Kinase-Glo ATP depletion luminescence
Sequence (Q8IBS5 whole entry, looked up): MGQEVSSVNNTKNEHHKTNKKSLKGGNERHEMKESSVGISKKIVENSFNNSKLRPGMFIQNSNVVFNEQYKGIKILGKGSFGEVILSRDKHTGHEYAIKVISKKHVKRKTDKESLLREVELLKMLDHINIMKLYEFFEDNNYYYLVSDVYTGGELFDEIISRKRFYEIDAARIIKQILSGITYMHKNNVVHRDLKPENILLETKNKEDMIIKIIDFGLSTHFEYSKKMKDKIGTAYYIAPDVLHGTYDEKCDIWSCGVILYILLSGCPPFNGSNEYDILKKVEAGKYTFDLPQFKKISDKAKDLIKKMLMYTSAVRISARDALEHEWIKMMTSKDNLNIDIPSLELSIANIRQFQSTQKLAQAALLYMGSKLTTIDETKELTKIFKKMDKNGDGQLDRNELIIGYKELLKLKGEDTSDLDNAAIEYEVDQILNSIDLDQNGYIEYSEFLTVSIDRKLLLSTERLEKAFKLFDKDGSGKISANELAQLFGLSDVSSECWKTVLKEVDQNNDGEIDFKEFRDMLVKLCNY

outcome, inactive:
CN(C)CCCNCc1ccc(-c2ccc(C(F)(F)F)cc2)cc1
Fc1ccccc1COc1ccc(Nc2ncnc3ccc(-c4nnc(C(F)(F)F)o4)cc23)cc1Cl
O=C(Nc1ccc([N+](=O)[O-])cc1)c1nn(-c2ccccc2)cc1N=Cc1cccc(O)c1
Cc1cccc2[nH]c(-c3ccc(-c4ccc(NC(=O)N[C@@H]5C[C@H]5c5ccccc5)cc4)cc3)nc12
O=c1cc(NCCCCNCc2ccc(Br)c(Br)c2)[nH]c2ccccc12
O=S1N=C(NCCCN(Cc2cccs2)c2ccccn2)C(NCc2ccccc2)=N1 (centres undefined)
COc1ccccc1NC(=O)NC1CCN(CCCCCNC(=O)/C=C/c2ccc(Cl)c(Cl)c2)CC1
CC(=O)Oc1cc(C)ccc1C1CCN(CCCCNC(=O)c2ccc(-c3ccc(C(F)(F)F)cc3)cc2)CC1
O=c1cc(NCCCNCc2csc(Br)c2Sc2ccc(Cl)cc2)[nH]c2ccccc12
Cc1cccc2[nH]c(-c3ccc(-c4cccc(NC(=O)Nc5ccsc5)c4)s3)nc12
CCCCCCP(=O)(COc1ccc(CCN(CC(O)COc2cccc3[nH]c(C(N)=O)cc23)CC(O)COc2cccc3[nH]c(C(N)=O)cc23)cc1)OCCCC (centres undefined)
COc1ccc(-c2csc3ncnc(Cl)c23)cc1
C[C@H](Cc1ccc(Oc2ccc(C[C@@H](C)NC[C@H](O)c3cccc(Cl)c3)cc2)cc1)NC[C@H](O)c1cccc(Cl)c1
CCCCCCCN1CC[C@@H](CCCc2ccnc3ccc(OCCN4CCNCC4)cc23)[C@@H](CC)C1
